The values below come from PubChem BioAssay (EPA / NIEHS).

Structures are written as SMILES. Inconclusive results are not listed. Calls of active or inactive are those of the source. How the source made its calls: active means hit-call score of the fitted dose curve at least 0.9, where 1 is the maximum; inconclusive means response in the unintended direction; inactive means score below 0.9.

The term AC50 denotes the concentration giving half of the maximal activity seen.

Read-out in this test: sulfotransferase (SULT2A), SULT2A1 (gene 6822)
Kind of test: CLD_SULT2A_48hr: CellzDirect (CLD) Gene Expression Assay for sulfotransferase (SULT2A) at 48 hours (AID 2283710).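 Further: hits raise SULT2A1 transcript above the 0.2% DMSO vehicle baseline.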 Here is the method:
CLD_48hr is a cell-based, multiplexed-readout assay that uses hepatocyte, a human liver primary cell, with measurements taken at 48 hours after chemical dosing in a 96-well plate.CLD_SULT2A_48hr is one of 16 assay component(s) measured or calculated from the CLD_48hr assay. It is designed to make measurements of mRNA induction, a form of inducible reporter, as detected with chemiluminescence signals by Quantitative Nuclease Protection Assay (qNPA) technology.Data from the assay component CLD_SULT2A_48hr was analyzed at the endpoint, CLD_SULT2A_48hr, in the positive analysis fitting direction relative to DMSO as the negative control and baseline of activity. Using a type of inducible reporter, gain-of-signal activity can be used to understand changes in the reporter gene as they relate to the gene SULT2A1. Furthermore, this assay endpoint can be referred to as a primary readout. To generalize the intended target to other relatable targets, this assay endpoint is annotated to the transferase intended target family, where subfamily is sulfotransferase.
Human hepatocyte cultures were treated daily for two consecutive days with fresh dosing solutions containing appropriate concentrations of the 320 ToxCast chemicals (chemical identities were blinded to CellzDirect and other ToxCast collaborators), vehicle control (0.2% DMSO), and positive control inducers as summarized in Table 1. Due to the large number of treatment groups and chemicals examined, the ToxCast chemicals were divided into two groups (spanning two independent cultures of hepatocytes from separate donor preparations (Hu778: ToxCast plates 1 and 2; Hu776: ToxCast plates 3 and 4). Each preparation of human hepatocyte cultures was treated with respective vehicle control, medium only control, set of six positive controls/reference chemicals for the five hepatic receptor pathways, and a subset of eight of the ToxCast chemicals (indoxacarb, pyrithiobac-sodium, norflurazon, cyhalofop-butyl, methomyl, thiram, acetochlor, and propiconazole). These replicate data, coupled with internal replicates designed within the blinded ToxCast chemical library, provided additional data to evaluate interindividual differences between hepatocyte preparations and their potential impact on chemical profiles.Cell morphology and integrity were evaluated using phase-contrast microscopy as an indicator of hepatocyte cell health (Tyson & Green, 1987). Cultures for each treatment group (i.e., media, vehicle [0.2% DMSO], positive control inducers [multiple concentrations], and the ToxCast chemicals [multiple concentrations]) were observed and cell morphology was assessed relative to vehicle control cultures at each harvest time point (0, 6, 24, or 48 h). […] Images were evaluated at the conclusion of the study to assess changes in cell integrity and account for the effects of chemical exposure on uncharacteristic changes in concentration-dependent gene expression profiles. The results from these determinations of apparent cytotoxicity were annotated (yes/no) alongside the corresponding qNPA data for reference.At the conclusion of each treatment period, hepatocyte cultures (96-well) were washed with 1 volume of HBSS, lysed by addition of 25 ul ArrayPlate lysis buffer (HTG, Tucson, AZ), and 70 ul/well of Denaturation Oil, denatured by incubation at 95C for 10 min, and frozen at approximately -70C until analysis by nuclease protection assay (qNPA) (Roberts et al., 2007). For qNPA analysis, cell lysates were thawed at 50C for approximately 30 min, qNPA probes were added, and samples were incubated at 95C for 10 min to begin the detection process by denaturing the target RNA, dissociating the duplexes and secondary structure hybridization. At the conclusion of the hybridization period, S1 nuclease reagent was added to each sample to digest all nonprotected nucleotides at 50C for 60-90 min. […]
In the case of `CCCN(CCC)c1c([N+](=O)[O-])cc(C(F)(F)F)c(N)c1[N+](=O)[O-]`, the call was inactive.
For `CC(C)(c1ccc(O)cc1)c1ccc(O)cc1`, the compound was called inactive.
Consider `COC(=O)c1ccc(CNS(C)(=O)=O)cc1S(=O)(=O)NC(=O)Nc1nc(OC)cc(OC)n1`, for which the result was inactive.
`CCOC(=O)COc1cc(-n2ncc(C(F)(F)F)c(C)c2=O)c(F)cc1Cl`: the compound was called inactive.
In the case of `CCOC(=O)NCCOc1ccc(Oc2ccccc2)cc1`, the outcome was inactive.
Take `CCCOC(=O)NCCCN(C)C`: the compound was called inactive.
`COC(=O)CSc1cc(N=c2sc(=O)n3n2CCCC3)c(F)cc1Cl`: the result was inactive.
On the same count and under the same terms, the entry for `OB(O)O` is “inactive”; for `CCC(O)=C1C(=O)CC(C(=O)O)CC1=O` (centres undefined) it is “inactive”; for `C#CCOC(=O)[C@@H](C)Oc1ccc(Oc2ncc(Cl)cc2F)cc1` it is “inactive”.
In the case of `CCCCC(CC)COC(=O)c1ccccc1C(=O)O` (centres undefined), the call was inactive.
Turning to `CCSC(=O)N(CC(C)C)CC(C)C`, the compound was called inactive.
Regarding `CC(C)(C)[C@@H](O)[C@@H](Cc1ccc(Cl)cc1)n1cncn1`, the call was inactive.
On the same count and under the same terms, to `COC(=O)c1c(Cl)nn(C)c1S(=O)(=O)NC(=O)Nc1nc(OC)cc(OC)n1` belongs “inactive”; to `CSC(=O)c1cccc2nnsc12`, “inactive”.
Take `COCCO`: the call was inactive.
With `CCCCOC(=O)C(C)Oc1ccc(Oc2ccc(C(F)(F)F)cn2)cc1` (centres undefined), the compound was called inactive.
Turning to `CCCCC(CC)CN1C(=O)C2C3C=CC(C3)C2C1=O` (centres undefined), the AC50 was 20 µM (active).
Regarding `CCOC(=O)[C@H](C)Oc1ccc(Oc2nc3ccc(Cl)cc3o2)cc1`, the compound was classed as inactive.
Consider `CCCN(CCC)C(=O)SCC`, for which the compound was called inactive.
Turning to `CC1(C)C(C=C(Cl)Cl)C1C(=O)OCc1cccc(Oc2ccccc2)c1` (centres undefined), the compound was called inactive.
As for `CCN(CC)C(=O)c1cccc(C)c1`, the compound was called inactive.
With `CCNc1nc(N)nc(Cl)n1`, the compound was called inactive.
For the compound `CCOC(=O)C(C)Oc1ccc(Oc2cnc3cc(Cl)ccc3n2)cc1` (centres undefined), the compound was classed as inactive.
As to `CCCOC(=O)c1ccc(C(=O)OCCC)nc1`, the outcome was inactive.
Same read-out and setting: to `COC(=O)c1ccccc1C(=O)O` belongs “inactive”; to `CCC(C)OC(=O)N1CCCCC1CCO` (centres undefined), “inactive”.
As for `Cc1nn(C)c(Oc2ccccc2)c1C=NOCc1ccc(C(=O)OC(C)(C)C)cc1`, the call was inactive.
As to `COc1c(Cl)ccc(Cl)c1C(=O)O`, the result was inactive.
Turning to `CCOC(=O)C(C)Oc1ccc(Oc2nc3ccc(Cl)cc3o2)cc1` (centres undefined), the compound was classed as inactive.
For `CCN(Cc1c(F)cccc1Cl)c1c([N+](=O)[O-])cc(C(F)(F)F)cc1[N+](=O)[O-]`, the compound was classed as inactive.
Take `c1ccc(Nc2ccccc2)cc1`: the AC50 is 3.48 µM (active).
Still for that read-out and setting: to `CCCCOCCOCCOCc1cc2c(cc1CCC)OCO2` belongs 12 µM (active).
As to `COC(=O)c1ccc(I)cc1S(=O)(=O)NC(=O)Nc1nc(C)nc(OC)n1`, the result was inactive.
